According to PubChem BioAssay (NCATS):
“And” between values parts separate entries of the source, which are not always exact repeats. Identical values can stand only once. Inconclusive results are not listed. Unmarked numbers belong to inactive results. The source made the active and inactive calls. The call rests on the fitted dose curve; in most records, active means well fitted activation curve with a large enough effect; inconclusive means small, poorly fitted or top-dose-only effect; inactive means no such curve, though single readings can be large or run the other way.

What follows are compounds tested against Cellular tumor antigen p53 (Homo sapiens) (UniProt P04637) (assay: Primary qHTS for small molecule compounds that upregulate eGFP-tagged delta133p53alpha (in N-terminal) cells. (AID 2060322; further: nearly all actives have a fitted effect of over 75% in size;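 on activation: cells pre-induced with doxycycline then dosed without doxycycline; series mostly up to about 56 µM; 0% = DMSO vehicle and 100% = reference activator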)). Settings: NCI-H358 eGFP-delta133p53alpha fluorescence, 24 h; activation: active compounds read high.
Chain of Cellular tumor antigen p53 (Homo sapiens) (P04637 whole entry, looked up): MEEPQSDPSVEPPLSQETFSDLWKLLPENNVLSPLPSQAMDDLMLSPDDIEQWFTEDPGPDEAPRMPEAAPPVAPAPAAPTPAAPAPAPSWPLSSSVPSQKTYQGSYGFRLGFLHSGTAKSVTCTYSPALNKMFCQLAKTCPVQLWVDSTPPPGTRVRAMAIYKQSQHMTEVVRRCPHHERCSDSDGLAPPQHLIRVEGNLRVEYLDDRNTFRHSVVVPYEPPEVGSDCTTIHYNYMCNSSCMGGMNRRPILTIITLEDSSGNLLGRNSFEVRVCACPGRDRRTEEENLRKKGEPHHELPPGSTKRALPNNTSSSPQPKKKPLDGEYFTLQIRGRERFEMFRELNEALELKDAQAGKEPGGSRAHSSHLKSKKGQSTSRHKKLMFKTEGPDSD
Method in brief: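 NCI-H358 cells pre-induced 24 h with 10 ng/ml doxycycline for eGFP-delta133p53alpha, plated dox-free and exposed 24 h at 37C to titrated compounds. Fixed, Hoechst-stained; gated GFP peak intensity by laser scanning cytometry, normalized to DMSO (0%) and 57.5 uM 5-azacytidine (100%).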
Potency means the concentration at half of the fitted maximal effect.

Structure (SMILES)	activation	Potency
Cc1ccnc2c1NC(=O)c1cccnc1N2C1CC1	-6.69% and 7.43%	–
CCCCC(CC)COC(=O)c1ccccc1C(=O)O (stereo not given)	-12.6%	–
CN1C[C@H]2c3ccccc3Oc3ccc(Cl)cc3[C@@H]2C1	-34.8% and -0.565%	–
CCS(=O)(=O)CCn1c([N+](=O)[O-])cnc1C	–	17.4 µM (active)
CN(C)CCOC1=Cc2ccccc2Sc2ccc(Cl)cc21	2.51%	–
C[C@]12CCC(=O)C=C1CC[C@@H]1[C@@H]2[C@@H](O)C[C@@]2(C)[C@H]1CC[C@]2(O)C(=O)COC(=O)CCC(=O)O	1.69%	–
COc1ccc2c(c1)CC[C@H]1[C@@H]2CC[C@]2(C)[C@@H](NCCCCCCN3C(=O)C=CC3=O)CC[C@H]12	38.4%	–
CC[C@H]1OC(=O)[C@H](C)[C@@H](O[C@H]2C[C@@](C)(OC)[C@@H](O)[C@H](C)O2)[C@H](C)[C@@H](O[C@@H]2O[C@H](C)C[C@H](N(C)C)[C@@H]2O)[C@](C)(OC)C[C@@H](C)C(=O)[C@H](C)[C@@H](O)[C@]1(C)O	-25.1%	–
C/C(=C(/OCCOc1ccc(Cl)cc1)c1ccc(Cl)cc1Cl)n1ccnc1	7.53%	–
C[N+]1(C)CCC(OC(=O)C(O)(c2ccccc2)C2CCCC2)C1 (stereo not given)	7.34%	–
CC(C)(C)NC[C@H](O)COc1cccc2c1CCCC2=O	8.47%	–
N[C@@H](CSCCCO)C(=O)O	-10%	–
CCOC(=O)C(=O)CCCCCCl	-5.02%	–
CCCCC1C(=O)N(c2ccccc2)N(c2ccc(O)cc2)C1=O (stereo not given)	–	4.37 µM (active)
O=C(O)c1ccnc2cc(C(OCCCN3CCCCC3)c3ccccc3Cl)[nH]c12 (stereo not given)	1.12%	–
Cn1c(=O)c2[nH]c(Br)nc2n(C)c1=O	-3.95%	–
CCN(CC)CCNc1ccc(CO)c2sc3ccccc3c(=O)c12	28.5%	–
COc1ccccc1OCC(O)CO (stereo not given)	-10.9%	–
COCCCCC(=NOCCN)c1ccc(C(F)(F)F)cc1	8.31%	–
COc1cc(C(=O)NCc2ccc(OCCN(C)C)cc2)cc(OC)c1OC	1.67%	–

Structure (SMILES)	activation	Potency
NC(=O)NS(=O)(=O)c1ccc(Cl)cc1	1.69%	–
OCc1c[nH]c2ccccc12	–	31.7 µM (active)
CC(Cc1cccc(C(F)(F)F)c1)NCCOC(=O)c1ccccc1 (stereo not given)	17.6%	–
Cc1cc(-c2ccccc2)nnc1NCCN1CCOCC1	16.4%	–
COC(=O)c1cc(Cl)ccc1OC	2.51%	–
COc1ccc(-c2cc3ncc(C)n3c(Nc3ncccc3C(N)=O)n2)cc1OC	2.48%	–
C[n+]1c2cc(N)ccc2cc2ccc(N)cc21 (tested in a mixture with another compound)	-29.9%	–
CC(=O)NCc1c(I)c(NC(C)=O)c(I)c(C(=O)O)c1I	16.4%	–
CCc1cc2cc(OC)c(OC)cc2c(Cc2ccccc2)n1	-22.6%	–
CC(COc1ccccc1)NC(C)C(O)c1ccc(O)cc1 (stereo not given)	18.6%	–
Cn1cc(C(F)(F)F)nc1-c1ccc(OCC(O)CNCCOc2ccc(O)c(C(N)=O)c2)cc1 (stereo not given)	-30.5%	–
CCNC(=O)CCCC=CC[C@@H]1[C@H](C=CC(O)CCc2ccccc2)[C@@H](O)C[C@@H]1O (stereo not given in full)	-2.33%	–
Clc1ccc(-c2nc3sccn3c2C=NOCc2ccc(Cl)c(Cl)c2)cc1	-15.4%	–
CC[C@H]1CN2CCc3cc(OC)c(OC)cc3[C@H]2C[C@@H]1C[C@@H]1NCCc2cc(OC)c(OC)cc21	–	1.37 µM (active)
COC(=O)C1=C(C)NC(C)=C(C(=O)OCC(C)=O)C1c1ccccc1[N+](=O)[O-] (stereo not given)	1.69%	–
c1ccc2c(CC3=NCCN3)cccc2c1	-10%	–
COC(=O)c1nc(Cl)c(Cl)nc1N	–	27.6 µM (active)
OCc1ccccc1O[C@@H]1O[C@H](CO)[C@H](O)[C@H](O)[C@H]1O	15.8%	–
NS(=O)(=O)c1cc2c(cc1Cl)NC(CSCc1ccccc1)=NS2(=O)=O	-16.7%	–
C#C[C@]1(O)CC[C@@H]2[C@@H]3CCc4cc(O)ccc4[C@H]3CC[C@@]21C	18.7%	–
